The results in this text go back to article PMC7862700, “An all-to-all approach to the identification of sequence-specific readers for epigenetic DNA modifications on cytosine”.

Holding throughout (assay): DAPPL (digital affinity profiling via proximity ligation, sequencing); 10 mM Tris-HCl pH 7.5, 50 mM NaCl, 1 mM DTT, 4% glycerol, room temperature, 30 min; GST-TFs on glutathione beads, 16-mer random dsDNA library, 0.1% formaldehyde crosslink after washing; high values mean tight binding
One assay addresses T1, FEV (Homo sapiens, UniProt Q99581 1-238).
T1 sequence: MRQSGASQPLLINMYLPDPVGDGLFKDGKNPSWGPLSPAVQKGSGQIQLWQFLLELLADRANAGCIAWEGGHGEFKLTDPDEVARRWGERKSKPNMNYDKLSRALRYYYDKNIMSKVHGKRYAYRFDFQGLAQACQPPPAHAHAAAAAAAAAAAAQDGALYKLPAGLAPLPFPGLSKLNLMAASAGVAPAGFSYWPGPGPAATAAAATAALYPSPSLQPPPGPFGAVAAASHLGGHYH
As to conditions: protein: recombinant; tags: N-terminal GST; dsDNA, one strand shown. The gist of the method:
(§1)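 Binding signal is each hexamer's read frequency for a factor divided by its frequency in the tag-only sample. The factors were GST-fused human transcription factors from yeast, captured on glutathione beads, DNA-barcoded and pooled with that sample. Pools were incubated with 200 nmole of a random double-stranded 16-mer DNA library in Tris/NaCl/DTT/glycerol buffer at room temperature for 30 min, then washed, crosslinked with 0.1% formaldehyde, proximity-ligated with BsaI/T4 ligase (1 h, 37 °C), PCR-amplified and sequenced on an Illumina NextSeq500.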

In the next assay the target is ETV5 (Homo sapiens, UniProt P41161 1-510). As to conditions: protein: recombinant; tags: N-terminal GST; dsDNA, one strand shown. The gist of the method: as §1
ETV5, sequence (P41161 whole entry): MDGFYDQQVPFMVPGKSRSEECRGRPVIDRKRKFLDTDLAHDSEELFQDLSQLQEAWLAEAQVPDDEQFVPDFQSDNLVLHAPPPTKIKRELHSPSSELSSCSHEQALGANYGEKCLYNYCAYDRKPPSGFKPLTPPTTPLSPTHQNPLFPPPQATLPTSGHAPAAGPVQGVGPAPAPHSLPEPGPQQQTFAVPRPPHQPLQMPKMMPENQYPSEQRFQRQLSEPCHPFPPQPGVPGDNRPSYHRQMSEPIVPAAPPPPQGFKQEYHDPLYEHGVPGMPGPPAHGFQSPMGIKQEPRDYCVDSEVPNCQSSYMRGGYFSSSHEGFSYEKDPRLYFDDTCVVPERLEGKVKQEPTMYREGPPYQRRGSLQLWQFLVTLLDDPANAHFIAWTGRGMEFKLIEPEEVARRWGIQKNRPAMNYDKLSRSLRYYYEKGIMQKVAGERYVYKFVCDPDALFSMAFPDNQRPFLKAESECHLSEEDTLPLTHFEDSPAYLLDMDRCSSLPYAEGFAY
Another assay concerns the target HSF1 (Homo sapiens, UniProt Q00613 1-529). As to conditions: protein: recombinant; tags: N-terminal GST; chain copies: 3; dsDNA, one strand shown. The gist of the method:
as §1

A further assay deals with T2, SPIC (Homo sapiens, UniProt Q8N5J4 1-248).
T2 sequence: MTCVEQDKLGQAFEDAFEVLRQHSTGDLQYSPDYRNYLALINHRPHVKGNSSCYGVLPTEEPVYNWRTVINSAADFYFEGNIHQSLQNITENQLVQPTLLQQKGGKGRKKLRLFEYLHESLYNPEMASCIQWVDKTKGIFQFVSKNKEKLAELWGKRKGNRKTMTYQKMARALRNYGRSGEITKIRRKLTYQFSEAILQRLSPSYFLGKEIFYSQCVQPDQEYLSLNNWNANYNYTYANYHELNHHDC
As to conditions: protein: recombinant; tags: N-terminal GST; dsDNA, one strand shown. The gist of the method: as §1

Another assay addresses ELF4 (Homo sapiens, UniProt Q99607 1-663). As to conditions: protein: recombinant; tags: N-terminal GST; dsDNA, one strand shown. The gist of the method:
as §1

The target in a further assay is T3, ELK4 (Homo sapiens, UniProt P28324-2 1-405).
T3 sequence: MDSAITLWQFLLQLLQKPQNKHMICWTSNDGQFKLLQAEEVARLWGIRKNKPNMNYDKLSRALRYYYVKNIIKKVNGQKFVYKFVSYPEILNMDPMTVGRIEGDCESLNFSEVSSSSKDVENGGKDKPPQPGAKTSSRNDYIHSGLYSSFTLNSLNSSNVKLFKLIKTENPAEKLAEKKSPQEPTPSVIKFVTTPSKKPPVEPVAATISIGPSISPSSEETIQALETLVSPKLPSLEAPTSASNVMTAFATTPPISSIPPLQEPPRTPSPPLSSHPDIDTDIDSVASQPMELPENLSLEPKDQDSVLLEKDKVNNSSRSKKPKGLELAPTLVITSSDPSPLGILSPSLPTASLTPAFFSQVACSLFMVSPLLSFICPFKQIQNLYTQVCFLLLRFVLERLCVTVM
As to conditions: protein: recombinant; tags: N-terminal GST; dsDNA, one strand shown. The gist of the method: as §1

Another assay addresses T4, ETV2 (Homo sapiens, UniProt O00321 1-342).
T4 sequence: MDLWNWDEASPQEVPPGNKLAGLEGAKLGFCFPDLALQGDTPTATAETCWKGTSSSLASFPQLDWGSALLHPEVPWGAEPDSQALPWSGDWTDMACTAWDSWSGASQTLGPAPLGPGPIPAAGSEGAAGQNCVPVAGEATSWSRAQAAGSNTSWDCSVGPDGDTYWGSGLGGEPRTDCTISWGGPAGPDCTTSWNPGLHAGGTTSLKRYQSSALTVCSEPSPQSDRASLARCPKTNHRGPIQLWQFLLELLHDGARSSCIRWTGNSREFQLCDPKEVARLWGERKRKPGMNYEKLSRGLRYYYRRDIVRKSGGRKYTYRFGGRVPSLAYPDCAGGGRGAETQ
As to conditions: protein: recombinant; tags: N-terminal GST; dsDNA, one strand shown. The gist of the method: as §1

Another assay concerns the target T5, ELF3 (Homo sapiens, UniProt P78545 1-371).
T5 sequence: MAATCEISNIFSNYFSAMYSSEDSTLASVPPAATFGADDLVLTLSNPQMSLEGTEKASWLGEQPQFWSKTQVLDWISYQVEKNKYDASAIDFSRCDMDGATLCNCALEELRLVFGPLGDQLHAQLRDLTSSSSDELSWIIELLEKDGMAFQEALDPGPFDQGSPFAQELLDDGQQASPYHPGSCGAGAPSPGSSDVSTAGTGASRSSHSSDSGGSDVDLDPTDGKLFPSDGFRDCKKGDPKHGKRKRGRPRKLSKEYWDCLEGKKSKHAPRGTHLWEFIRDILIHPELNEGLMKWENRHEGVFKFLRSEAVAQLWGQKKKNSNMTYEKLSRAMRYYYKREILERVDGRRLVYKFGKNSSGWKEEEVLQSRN
As to conditions: protein: recombinant; tags: N-terminal GST; dsDNA, one strand shown. The gist of the method:
as §1

A further assay has as its target CRX (Homo sapiens, UniProt O43186 1-299). As to conditions: protein: recombinant; tags: N-terminal GST; dsDNA, one strand shown. The gist of the method: as §1
For the next assay, the target named is ETV1 (Homo sapiens, UniProt P50549 1-477). As to conditions: protein: recombinant; tags: N-terminal GST; dsDNA, one strand shown. The method in brief:
as §1

The target in the next assay is T6, ERF (Homo sapiens, UniProt P50548 1-548).
T6 sequence: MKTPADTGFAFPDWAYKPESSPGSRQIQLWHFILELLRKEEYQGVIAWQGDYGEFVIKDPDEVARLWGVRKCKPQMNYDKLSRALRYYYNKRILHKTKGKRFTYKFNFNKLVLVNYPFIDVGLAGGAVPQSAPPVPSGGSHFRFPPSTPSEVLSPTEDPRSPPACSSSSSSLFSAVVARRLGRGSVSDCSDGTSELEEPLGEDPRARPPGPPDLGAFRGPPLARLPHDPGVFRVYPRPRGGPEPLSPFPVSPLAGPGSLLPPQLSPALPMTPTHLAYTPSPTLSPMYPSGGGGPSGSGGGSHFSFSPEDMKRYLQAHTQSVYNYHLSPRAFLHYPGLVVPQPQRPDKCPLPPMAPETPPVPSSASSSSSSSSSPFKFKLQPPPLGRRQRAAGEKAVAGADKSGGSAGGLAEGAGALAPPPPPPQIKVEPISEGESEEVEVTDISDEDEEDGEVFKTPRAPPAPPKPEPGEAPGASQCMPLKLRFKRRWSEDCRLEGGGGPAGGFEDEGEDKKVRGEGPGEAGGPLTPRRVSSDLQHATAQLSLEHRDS
As to conditions: protein: recombinant; tags: N-terminal GST; dsDNA, one strand shown. The method in brief:
as §1

Another assay deals with T7, ETV3L (Homo sapiens, UniProt Q6ZN32 1-361).
T7 sequence: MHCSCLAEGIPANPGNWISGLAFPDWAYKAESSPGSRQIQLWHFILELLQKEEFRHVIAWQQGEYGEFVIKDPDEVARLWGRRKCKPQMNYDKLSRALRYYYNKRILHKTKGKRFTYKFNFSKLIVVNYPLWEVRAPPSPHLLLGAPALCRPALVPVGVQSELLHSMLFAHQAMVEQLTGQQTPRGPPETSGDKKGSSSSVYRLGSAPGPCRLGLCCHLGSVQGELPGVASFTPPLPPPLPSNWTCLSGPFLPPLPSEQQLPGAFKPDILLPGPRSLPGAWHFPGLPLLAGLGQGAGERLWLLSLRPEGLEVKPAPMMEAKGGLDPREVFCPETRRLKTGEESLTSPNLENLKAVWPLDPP
As to conditions: protein: recombinant; tags: N-terminal GST; dsDNA, one strand shown. The method in brief:
as §1

The target in the next assay is T8, ETS2 (Homo sapiens, UniProt P15036 1-469).
T8 sequence: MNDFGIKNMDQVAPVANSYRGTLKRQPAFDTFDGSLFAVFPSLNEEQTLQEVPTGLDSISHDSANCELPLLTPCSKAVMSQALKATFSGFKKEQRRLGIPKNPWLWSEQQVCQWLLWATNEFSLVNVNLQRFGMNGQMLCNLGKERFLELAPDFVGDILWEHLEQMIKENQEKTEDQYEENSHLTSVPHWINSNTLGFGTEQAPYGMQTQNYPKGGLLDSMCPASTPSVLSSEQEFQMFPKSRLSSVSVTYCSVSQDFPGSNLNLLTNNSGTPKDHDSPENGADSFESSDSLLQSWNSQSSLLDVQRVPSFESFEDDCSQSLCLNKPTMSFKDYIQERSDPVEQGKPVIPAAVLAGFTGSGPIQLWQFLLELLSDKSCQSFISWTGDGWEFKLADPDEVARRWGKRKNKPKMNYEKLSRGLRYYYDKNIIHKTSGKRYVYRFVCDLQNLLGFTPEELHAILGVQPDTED
As to conditions: protein: recombinant; tags: N-terminal GST; dsDNA, one strand shown. The method in brief:
as §1

For the next assay, the target named is T9, SPDEF (Homo sapiens, UniProt O95238 1-335).
T9 sequence: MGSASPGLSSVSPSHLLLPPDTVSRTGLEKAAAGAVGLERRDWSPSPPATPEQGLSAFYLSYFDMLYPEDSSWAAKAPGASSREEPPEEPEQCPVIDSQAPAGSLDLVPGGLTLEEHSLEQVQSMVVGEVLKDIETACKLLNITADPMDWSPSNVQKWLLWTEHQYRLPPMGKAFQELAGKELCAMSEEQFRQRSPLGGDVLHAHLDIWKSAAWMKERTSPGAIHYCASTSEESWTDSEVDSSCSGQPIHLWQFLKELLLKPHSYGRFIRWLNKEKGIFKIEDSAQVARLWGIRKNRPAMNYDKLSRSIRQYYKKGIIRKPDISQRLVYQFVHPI
As to conditions: protein: recombinant; tags: N-terminal GST; dsDNA, one strand shown. The method in brief: as §1

In the next assay the target is T10, ETV7 (Homo sapiens, UniProt Q9Y603 1-341).
T10 sequence: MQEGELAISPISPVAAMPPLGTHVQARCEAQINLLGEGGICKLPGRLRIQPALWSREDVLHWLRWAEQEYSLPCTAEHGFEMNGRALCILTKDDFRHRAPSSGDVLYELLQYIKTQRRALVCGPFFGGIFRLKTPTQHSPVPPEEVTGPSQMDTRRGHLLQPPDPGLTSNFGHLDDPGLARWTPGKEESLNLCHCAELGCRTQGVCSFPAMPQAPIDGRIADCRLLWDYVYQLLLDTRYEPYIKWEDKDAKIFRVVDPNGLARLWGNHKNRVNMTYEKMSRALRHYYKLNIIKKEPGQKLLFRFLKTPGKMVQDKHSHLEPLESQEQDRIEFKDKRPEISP
As to conditions: protein: recombinant; tags: N-terminal GST; dsDNA, one strand shown. The method in brief: as §1

In the next assay the target is T11, ELF5 (Homo sapiens, UniProt Q9UKW6-2 1-255).
T11 sequence: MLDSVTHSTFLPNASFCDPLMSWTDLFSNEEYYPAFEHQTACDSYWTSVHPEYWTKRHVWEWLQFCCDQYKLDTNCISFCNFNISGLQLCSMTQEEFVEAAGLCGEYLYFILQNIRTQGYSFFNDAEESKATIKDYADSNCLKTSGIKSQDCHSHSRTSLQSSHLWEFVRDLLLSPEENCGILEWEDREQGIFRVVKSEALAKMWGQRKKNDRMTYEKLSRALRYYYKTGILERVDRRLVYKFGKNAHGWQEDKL
As to conditions: protein: recombinant; tags: N-terminal GST; dsDNA, one strand shown. The gist of the method: as §1

The next assay deals with T12, ETV3 (Homo sapiens, UniProt P41162-2 1-143).
T12 sequence: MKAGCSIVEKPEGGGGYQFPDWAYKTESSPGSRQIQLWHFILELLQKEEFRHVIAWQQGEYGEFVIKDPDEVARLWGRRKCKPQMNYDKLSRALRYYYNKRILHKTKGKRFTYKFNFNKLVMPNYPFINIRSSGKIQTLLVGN
As to conditions: protein: recombinant; tags: N-terminal GST; dsDNA, one strand shown. The gist of the method:
as §1

In the next assay the target is ETV6 (Homo sapiens, UniProt P41212 1-452). As to conditions: protein: recombinant; tags: N-terminal GST; dsDNA, one strand shown. The method in brief:
as §1

ETV6, sequence (P41212 whole entry): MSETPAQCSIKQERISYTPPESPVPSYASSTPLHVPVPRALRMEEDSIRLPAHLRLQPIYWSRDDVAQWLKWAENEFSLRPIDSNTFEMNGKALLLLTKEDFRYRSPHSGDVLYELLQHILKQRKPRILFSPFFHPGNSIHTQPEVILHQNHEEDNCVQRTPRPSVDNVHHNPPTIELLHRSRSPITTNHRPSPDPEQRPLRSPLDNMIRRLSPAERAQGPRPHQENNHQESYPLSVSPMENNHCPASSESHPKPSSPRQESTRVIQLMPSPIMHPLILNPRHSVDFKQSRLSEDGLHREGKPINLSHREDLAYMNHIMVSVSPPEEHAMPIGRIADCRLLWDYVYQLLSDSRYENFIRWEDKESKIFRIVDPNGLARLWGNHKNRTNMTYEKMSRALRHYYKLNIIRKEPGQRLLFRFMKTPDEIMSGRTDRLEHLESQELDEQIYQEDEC
CRX, sequence (O43186 whole entry): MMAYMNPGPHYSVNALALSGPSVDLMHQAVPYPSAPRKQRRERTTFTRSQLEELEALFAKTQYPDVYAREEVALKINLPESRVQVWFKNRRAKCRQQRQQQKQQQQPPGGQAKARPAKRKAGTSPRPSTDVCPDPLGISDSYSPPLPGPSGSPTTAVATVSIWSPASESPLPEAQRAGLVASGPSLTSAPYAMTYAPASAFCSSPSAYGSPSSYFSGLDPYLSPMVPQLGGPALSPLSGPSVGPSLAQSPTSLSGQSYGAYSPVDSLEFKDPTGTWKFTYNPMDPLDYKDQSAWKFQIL
ETV1, sequence (P50549 whole entry): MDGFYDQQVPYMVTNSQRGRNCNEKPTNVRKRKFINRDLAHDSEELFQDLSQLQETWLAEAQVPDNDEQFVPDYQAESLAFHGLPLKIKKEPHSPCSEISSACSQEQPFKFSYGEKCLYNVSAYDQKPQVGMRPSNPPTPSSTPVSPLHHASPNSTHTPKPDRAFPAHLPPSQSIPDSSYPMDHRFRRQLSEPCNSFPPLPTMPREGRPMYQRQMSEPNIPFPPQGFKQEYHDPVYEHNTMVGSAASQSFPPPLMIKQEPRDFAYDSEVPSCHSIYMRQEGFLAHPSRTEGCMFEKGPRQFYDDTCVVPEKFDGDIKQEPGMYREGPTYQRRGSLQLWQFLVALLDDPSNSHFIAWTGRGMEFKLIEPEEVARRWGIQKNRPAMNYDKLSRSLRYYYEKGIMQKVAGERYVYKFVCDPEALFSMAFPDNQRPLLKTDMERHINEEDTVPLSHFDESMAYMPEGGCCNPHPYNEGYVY
ELF4, sequence (Q99607 whole entry): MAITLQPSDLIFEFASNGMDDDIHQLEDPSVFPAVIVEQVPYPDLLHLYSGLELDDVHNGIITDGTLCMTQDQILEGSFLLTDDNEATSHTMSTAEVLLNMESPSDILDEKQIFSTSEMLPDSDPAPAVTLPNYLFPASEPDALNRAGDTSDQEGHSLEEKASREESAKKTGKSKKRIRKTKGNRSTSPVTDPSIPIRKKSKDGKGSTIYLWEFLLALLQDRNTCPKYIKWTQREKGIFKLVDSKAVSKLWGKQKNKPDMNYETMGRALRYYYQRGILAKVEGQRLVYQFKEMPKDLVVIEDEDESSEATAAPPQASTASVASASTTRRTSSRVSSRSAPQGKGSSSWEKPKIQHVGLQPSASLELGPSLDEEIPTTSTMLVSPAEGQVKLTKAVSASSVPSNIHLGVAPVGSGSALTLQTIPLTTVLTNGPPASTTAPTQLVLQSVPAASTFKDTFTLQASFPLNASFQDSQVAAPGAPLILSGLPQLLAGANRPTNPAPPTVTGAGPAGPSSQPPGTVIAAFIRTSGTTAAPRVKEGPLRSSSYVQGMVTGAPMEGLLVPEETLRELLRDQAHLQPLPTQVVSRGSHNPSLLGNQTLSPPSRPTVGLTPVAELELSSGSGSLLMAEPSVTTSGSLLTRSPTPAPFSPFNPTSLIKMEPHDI
HSF1, sequence (Q00613 whole entry): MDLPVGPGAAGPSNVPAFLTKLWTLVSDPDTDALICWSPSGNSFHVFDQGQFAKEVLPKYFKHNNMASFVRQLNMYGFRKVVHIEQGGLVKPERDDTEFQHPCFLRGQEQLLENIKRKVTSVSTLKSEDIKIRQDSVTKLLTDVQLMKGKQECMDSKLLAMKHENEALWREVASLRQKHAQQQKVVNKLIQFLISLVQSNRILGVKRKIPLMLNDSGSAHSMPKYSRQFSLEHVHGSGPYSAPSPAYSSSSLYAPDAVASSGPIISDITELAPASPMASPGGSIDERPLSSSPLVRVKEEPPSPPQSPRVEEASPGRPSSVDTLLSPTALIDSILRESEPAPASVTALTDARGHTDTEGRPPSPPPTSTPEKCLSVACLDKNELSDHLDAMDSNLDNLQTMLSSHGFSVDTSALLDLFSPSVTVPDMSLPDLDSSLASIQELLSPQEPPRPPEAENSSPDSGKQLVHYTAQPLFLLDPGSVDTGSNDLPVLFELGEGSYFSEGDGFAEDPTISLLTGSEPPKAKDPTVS

As for GTGCTT, the binding signal is 1.25 fold enrichment (6-mer frequency, TF over GST control) with FEV; 1.19 fold enrichment (6-mer frequency, TF over GST control) with ETV5; 1.05 fold enrichment (6-mer frequency, TF over GST control) in the assay with HSF1; 1.46 fold enrichment (6-mer frequency, TF over GST control) in the assay with SPIC; 1.27 fold enrichment (6-mer frequency, TF over GST control) in the assay with ELF4; 1.1 fold enrichment (6-mer frequency, TF over GST control) in the assay with ELK4. Also, the binding signal in the assay with ETV2 was 1.41 fold enrichment (6-mer frequency, TF over GST control); with ELF3, 1.14 fold enrichment (6-mer frequency, TF over GST control); with CRX, 1.14 fold enrichment (6-mer frequency, TF over GST control); in the assay with ETV1, 1.16 fold enrichment (6-mer frequency, TF over GST control); in the assay with ERF, 1.26 fold enrichment (6-mer frequency, TF over GST control); in the assay with ETV3L, 1.14 fold enrichment (6-mer frequency, TF over GST control). Besides, the binding signal is 1.25 fold enrichment (6-mer frequency, TF over GST control) with ETS2; 1.37 fold enrichment (6-mer frequency, TF over GST control) with SPDEF; 1.3 fold enrichment (6-mer frequency, TF over GST control) with ETV7; 1.41 fold enrichment (6-mer frequency, TF over GST control) with ELF5; 1.3 fold enrichment (6-mer frequency, TF over GST control) in the assay with ETV3; 1.37 fold enrichment (6-mer frequency, TF over GST control) with ETV6.
